Assay results: the supplement of paper PMC8728848
Shown is part of a subset that was picked to be rich in the strongest signals.

What was measured:
Assay in all cases: glycan array binding signal (z-score within array); higher = stronger binding
Details in all cases: glycan notation: IUPAC condensed, linker removed; mutation: R343V
Fuc(a1-2)Gal(b1-4)Glc6S = target: Fuc(a1-2)Gal(b1-4)Glc6S
Outline: (§1)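 From the Consortium for Functional Glycomics database, 3228 arrays were curated, keeping only those whose protein sequence was available. Binding is given as a within-array Z-score averaged across arrays sharing a protein sequence and across linkers. Negative Z-scores can be read as non-binding.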

[1] = target: Fuc(a1-2)Gal(b1-4)GlcNAc(b1-3)Gal(b1-4)GlcNAc
Outline: as §1

[2] = target: Fuc(a1-2)Gal6S(b1-4)Glc6S
Outline: as §1

[3] = target: Fuc(a1-2)[Gal(a1-3)]Gal(b1-4)GlcNAc
Outline: as §1

[4] = target: Fuc(a1-2)[GalNAc(a1-3)]Gal(b1-3)GlcNAc
Outline: as §1

Fuc(a1-3)GlcNAc = target: Fuc(a1-3)GlcNAc
Outline: as §1

Gal(b1-3)Gal(b1-4)GlcNAc = target: Gal(b1-3)Gal(b1-4)GlcNAc
Outline: as §1

[5] = target: Gal(b1-3)GalNAc(b1-4)Gal(b1-4)Glc
Outline: as §1

[6] = target: Gal(b1-3)[Fuc(a1-4)]GlcNAc(b1-3)Gal(b1-4)[Fuc(a1-3)]GlcNAc
Outline: as §1

[7] = target: Gal(b1-3)[Neu5Ac(a2-6)]GlcNAc(b1-6)Gal(b1-4)Glc
Outline: as §1

[8] = target: Gal(b1-4)GlcNAc(b1-6)GalNAc
Outline: as §1

Gal3S(b1-4)Glc6S = target: Gal3S(b1-4)Glc6S
Outline: as §1

Gal3S6S(b1-4)GlcNAc6S = target: Gal3S6S(b1-4)GlcNAc6S
Outline: as §1

GlcA(b1-6)Gal = target: GlcA(b1-6)Gal
Outline: as §1

[9] = target: GlcNAc(b1-2)Man(a1-3)[GlcNAc(b1-2)Man(a1-6)]Man(b1-4)GlcNAc(b1-4)GlcNAc
Outline: as §1

[10] = target: GlcNAc(b1-3)Gal(b1-3)GalNAc
Outline: as §1

[11] = target: GlcNAc(b1-3)[GlcNAc(b1-4)][GlcNAc(b1-6)]GlcNAc
Outline: as §1

[12] = target: GlcNAc(b1-4)Gal(b1-4)GlcNAc
Outline: as §1

[13] = target: GlcNAc(b1-4)[GlcNAc(b1-6)]GalNAc
Outline: as §1

Kdn(a2-3)Gal(b1-3)GlcNAc = target: Kdn(a2-3)Gal(b1-3)GlcNAc
Outline: as §1

[14] = target: Man(a1-2)Man(a1-3)[Man(a1-6)]Man(a1-6)[Man(a1-2)Man(a1-3)]Man(b1-4)GlcNAc(b1-4)GlcNAc
Outline: as §1

[15] = target: Man(a1-3)[Man(a1-6)]Man(a1-6)[Man(a1-2)Man(a1-3)]Man(b1-4)GlcNAc(b1-4)GlcNAc
Outline: as §1

[16] = target: Man(a1-3)[Man(a1-6)]Man(a1-6)[Man(a1-3)]Man(b1-4)GlcNAc(b1-4)GlcNAc
Outline: as §1

[17] = target: Neu5Ac(a2-3)Gal(b1-4)GlcNAc(b1-3)Gal(b1-3)GlcNAc
Outline: as §1

[18] = target: Neu5Ac(a2-6)Gal(b1-4)GlcNAc6S
Outline: as §1

[19] = target: Neu5Ac(a2-8)Neu5Ac(a2-3)Gal(b1-4)Glc
Outline: as §1

[20] = target: Neu5Ac(a2-8)Neu5Ac(a2-8)Neu5Ac(a2-3)Gal(b1-4)Glc
Outline: as §1

B1: Surfactant Protein D (Human); Neck + Carbohydrate Recognition Domain (NCRD) (Homo sapiens) (protein)
chain: MLLFLLSALVLLTQPLGYLEAEMKTYSHRTMPSACTLVMCSSVESGLPGRDRDGREGPRGEKGDPGLPGAAGQAGMPGQAGPVGPKGDNGSVGEPGPKGDTGPSGPPGPPGVPGPAGREGALGKQGNIGPQGKPGPKGEAGPKGEVGAPGMQGSAGARGLAGPKGERGVPGERGVPGNTGAAGSAGAMGPQGSPGARGPPGLKGDKGIPGDKGAKGESGLPDVASLRQQVEALQGQVQHLQAAFSQYKKVELFPNGQSVGEKIFKTAQFVKPFTEAQLLCTQAGGQLASPRSAAENAALQQLVVAKNEAAFLSMTDSKTEGKFTYPTGESLVYSNWAPGEPNDDGGSEDCVEIFTNGKWNDVACGEKRLVVCEF
Fuc(a1-2)Gal(b1-4)Glc6S
  glycan array binding signal (z-score): -0.514
[1]
  glycan array binding signal (z-score): 1.5
[2]
  glycan array binding signal (z-score): -0.304
[3]
  glycan array binding signal (z-score): -0.508
[4]
  glycan array binding signal (z-score): -0.559
Fuc(a1-3)GlcNAc
  glycan array binding signal (z-score): 3.11
Gal(b1-3)Gal(b1-4)GlcNAc
  glycan array binding signal (z-score): -0.562
[5]
  glycan array binding signal (z-score): -0.463
[6]
  glycan array binding signal (z-score): 2.11
[7]
  glycan array binding signal (z-score): -0.498
[8]
  glycan array binding signal (z-score): -0.546
Gal3S(b1-4)Glc6S
  glycan array binding signal (z-score): -0.317
Gal3S6S(b1-4)GlcNAc6S
  glycan array binding signal (z-score): -0.189
GlcA(b1-6)Gal
  glycan array binding signal (z-score): -0.463
[9]
  glycan array binding signal (z-score): 3.08
[10]
  glycan array binding signal (z-score): 1.72
[11]
  glycan array binding signal (z-score): 3.11
[12]
  glycan array binding signal (z-score): 3.13
[13]
  glycan array binding signal (z-score): 2.16
Kdn(a2-3)Gal(b1-3)GlcNAc
  glycan array binding signal (z-score): -0.504
[14]
  glycan array binding signal (z-score): 2.61
[15]
  glycan array binding signal (z-score): 3.01
[16]
  glycan array binding signal (z-score): 3.27
[17]
  glycan array binding signal (z-score): -0.489
[18]
  glycan array binding signal (z-score): -0.319
[19]
  glycan array binding signal (z-score): -0.47
[20]
  glycan array binding signal (z-score): -0.49
